NADH coupling: inhibitors of PK/LDH coupling enzymes, profiling panel, artefact control, biochemical, MLSMR library; coupled PK/LDH NADH assays, four targets; IC50, µM (highest dose often 10 µM), for inactives: top-dose inhibition; 0.02% of 65,000 active; AID 774, 2007;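 active = single-dose screening hits from any of four coupled enzyme assays that gave an IC50 when retested across doses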;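 note: the DPM-DC format reads NADH fluorescence rather than 340 nm absorbance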
Spn MK inh: S. pneumoniae MK inhibitors, primary screen, biochemical, PK/LDH-coupled NADH absorbance; 0.48% of 65,000 active; purified MK, PK/LDH-coupled NADH absorbance 340 nm; inhibition, % at 10 µM; AID 555, 2006;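 active = ranked among the strongest by inhibition in the single 10 µM screen, a fixed top-ranked set picked for dose follow-up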
PMK inhibit: S. pneumoniae PMK inhibitors, primary screen, biochemical, mevalonate pathway, pilot trial included. phosphomevalonate kinase (Streptococcus pneumoniae D39). purified PMK, PK/LDH-coupled NADH absorbance 340 nm. 0.49% of 65,000 active. inhibition, % at 10 µM. AID 539, 2006;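 active = top-ranked compounds by inhibition in the single 10 µM screen, taking a fixed number of the strongest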;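 note: 0% = full reaction with DMSO carrier and 100% = background rate without enzyme reaction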
Spn DPM-DC inh: S. pneumoniae DPM-DC inhibitors, primary screen, biochemical, PK/LDH-coupled NADH fluorescence. diphosphomevalonate decarboxylase (Streptococcus pneumoniae D39). purified DPM-DC. calls only at 10 µM. 0.49% of 65,000 active;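 active = the 320 compounds with the highest percent inhibition in the single-dose primary screen, excluding strongly autofluorescent ones, cut at about 32% in these data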;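 note: kinetic rate of NADH fluorescence loss reporting ADP formed by the decarboxylase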
Fluor 339 460: intrinsic fluorescence of library compounds, ex339/em460 – biochemical, MLSMR library, data from DPM-DC assay, artefact control, profiling panel; compound autofluorescence, ex339/em460 nm, NADH buffer; stronger effect = higher value; 1 = no-compound wells, NADH background; fluorescence fold increase at 10 µM; 5.5% of 65,000 active; AID 709, 2007;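 active = at 10 µM, mean starting fluorescence two-fold or more over control wells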;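 note: signal is the first read of a kinetic run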
Abs 340nm: compound light absorbance at 340 nm, profiling panel, artefact control, biochemical, MLSMR library, data from PS, PMK, MK assays; compound absorbance at 340 nm, fold over control; fold change at 10 µM; 65,000 tested, under 10 active; AID 708, 2007;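 active = at 10 µM dose, initial 340 nm absorbance at least 2 fold that of control wells; inactive = change under 2 fold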;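 note: initial absorbance extrapolated from kinetic A340 decline of NADH oxidation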
* = called active by the depositor; i = inactive; . = no result given; + = active, no number. Hits are enriched below; roughly 6.5% of the tested compounds scored in any of these assays.

SMILES	NADH coupling	Spn MK inh	PMK inhibit	Spn DPM-DC inh	Fluor 339 460	Abs 340nm
CCn1c(C(=O)Nc2ccsc2C(=O)OC)cc2sc(Cl)cc21	13.0%	26.0	0.0	.	2.15*	1.12
CCOC(=O)c1cc(-c2cc3ccccc3o2)nc2c1c(=O)[nH]c(=O)n2CCOC	9.0%	2.0	15.0	.	5.14*	1.14
CCCn1nc(NC(=O)c2ccco2)c2cc3ccc(C)cc3nc21	4.0%	8.0	0.0	.	3.91*	1.04
COc1cc(C(=O)O)ccc1OC(C)=O	5.0%	3.0	13.0	i	1.02	1.03
CC1=C(C(=O)OCC(C)C)C(c2cc3c(cc2Br)OCO3)NC(=O)N1C (stereo unspecified)	3.0%	9.0	12.0	i	1.03	0.99
CCCc1nc(-c2cc3ccc(C)cc3[nH]c2=O)no1	7.0%	7.0	6.0	.	2.23*	1.07
CC(=O)c1coc2ccc(OCCN3CCCCC3)cc12	4.0%	7.0	4.0	i	1.1	1.02
CCOC(=O)N1CCN(CCC(=O)Nc2cccc(Br)c2)CC1	8.0%	11.0	12.0	i	1.08	1
COc1ccccc1Cn1c(=O)c2ccccc2n2c(SCC(=O)N3CCCCC3)nnc12	4.0%	0.0	13.0	i	1.06	1.01
c1ccc(-c2oc3ncnc(NCCCN4CCOCC4)c3c2-c2ccccc2)cc1	12.0%	10.0	13.0	.	3.75*	1.08
CCCc1nc(NCc2ccco2)c(C#N)c2c1COC(C)(C)C2	5.0%	8.0	0.0	i	1.95	1.04
CC1(C)Cc2c(C#N)c(NCCCO)nc(-c3ccccc3)c2CO1	7.0%	7.0	6.0	.	2.09*	1.08
COC(=O)c1cc(NC(=O)C2CC=CCC2C(=O)O)cc(C(=O)OC)c1 (stereo unspecified)	2.0%	7.0	9.0	i	1.05	1
O=C(Nc1ccc2nn(-c3ccccc3)nc2c1)c1ccc2c(c1)OCCO2	5.0%	9.0	0.0	.	2.19*	1.15
COC(=O)[C@H](CCSC)NC(=O)Nc1ccc(C)cc1C	0.0%	0.0	0.0	i	1.11	1.03
CC(C)Cc1nc(N2CCN(C(=O)C(C)C)CC2)c(C#N)c2c1CCC2	15.0%	27.0	3.0	.	2.14*	1.03
CCSc1nc2n(n1)C(c1cccc(F)c1)C1=C(CCCC1=O)N2 (stereo unspecified)	8.0%	1.0	0.0	i	2.58*	1.07
Cc1cc2c(C)cc(=O)oc2c2c1NCCC2	7.0%	12.0	1.0	.	3.61*	1.14
COc1ccc(-c2cc(C(F)F)n3ncc(C(=O)NCCCN4CCCC4=O)c3n2)cc1	11.0%	6.0	15.0	.	2.2*	1.11
CC(C)c1nc2oc3c(NCc4cccnc4)ncnc3c2c2c1CCC2	8.0%	5.0	12.0	i	2.1*	1.05
O=C(Nc1ccc(N2CCN(C(=O)c3ccccc3)CC2)cc1)c1cc2ccccc2o1	2.0%	0.0	6.0	i	2.4*	1.15
Cn1c2ccccc2c2c(C(=O)NCC3CCCO3)cn(C3CCCC3)c(=O)c21 (stereo unspecified)	11.0%	5.0	16.0	.	2.12*	1.06
COc1ccc(-c2cc(N3CCCC3)n3ncnc3n2)cc1	4.0%	8.0	11.0	i	1.18	1.03
O=C(NCc1ccccn1)c1cc(-n2cnnc2)ccc1Cl	2.0%	0.0	0.0	i	1.02	0.98
CCc1ccc2[nH]c(=O)c(CN(CCN(C)C)C(=O)Nc3ccccc3)cc2c1	5.0%	9.0	7.0	i	1.34	1.08
SMILES	NADH coupling	Spn MK inh	PMK inhibit	Spn DPM-DC inh	Fluor 339 460	Abs 340nm
Cc1cc(=O)oc2cc(OCC(=O)NCCCN3CCOCC3)ccc12	8.0%	7.0	5.0	i	1.84	1.08
CN1CCc2c(sc3c2c(=O)n(-c2ccccc2)c2nnc(SCc4ccccc4F)n32)C1	4.0%	2.0	9.0	i	1.23	1.05
COCCn1c(-c2cc(OC)c(OC)c(OC)c2)nc2oc3ccccc3c(=O)c2c1=O	4.0%	7.0	4.0	i	1.1	1.01
O=C1CC(c2ccc(F)cc2)Cc2nc(N3CCN(c4ccccc4)CC3)ncc21 (stereo unspecified)	2.0%	4.0	2.0	i	1.24	1.03
Cc1c(=O)n(OCc2ccccc2F)c2ccccc2[n+]1[O-]	3.0%	0.0	0.0	i	1.42	1.06
Cc1cc2oc(=O)cc(CN3CCCCC3)c2cc1C(C)C	2.0%	0.0	11.0	i	1.09	1
CC(=O)C1=C(c2ccccc2)NC(=O)NC1c1ccccc1OCC#N (stereo unspecified)	7.0%	7.0	8.0	i	1.11	1.1
O=C(CN1CCCCC1)Nc1cccc(-n2cnnn2)c1	3.0%	8.0	1.0	i	1.1	1
Cc1cccc(-c2nc(CS(=O)CC(=O)NC3CCCC3)c(C)o2)c1 (stereo unspecified)	3.0%	2.0	5.0	i	1.07	1.06
CCOC(=O)C1CCN(C(=O)c2cn(CCOC)c(=O)c3c2c2ccccc2n3C)CC1	7.0%	4.0	9.0	.	4.89*	1.07
CC(C)C[C@H](N)c1nnc(S(=O)(=O)Cc2ccc(F)cc2)o1	5.0%	10.0	5.0	i	1.06	1
COC(=O)C1(C)Nc2ccccc2C(=O)N1c1ccccc1OC (stereo unspecified)	15.0%	5.0	25.0	.	2.09*	1.06
COC(=O)Cc1c(C)c2ccc(OCC(=O)N3CCOCC3)cc2oc1=O	1.0%	2.0	3.0	.	2.91*	1.06
Cc1ccc(CN2C(=O)C(C)(C)Oc3ccc(C(=O)N4CCCCC4)cc32)cc1	0.0%	0.0	0.0	i	1.12	1.01
O=c1c2cc(Cl)ccc2oc2nc3n(c(=O)c12)CCCS3	11.0%	7.0	7.0	i	2.6*	1.13
N=c1c(C(=O)NCc2ccccc2)cc2c(=O)n3ccccc3nc2n1CCCN1CCOCC1	7.0%	3.0	10.0	.	3.73*	1
COc1ccc2c(C)c(C(=O)NCC(C)O)oc2c1OC (stereo unspecified)	10.0%	4.0	15.0	.	2.29*	1.06
COc1ccc(CCNc2oc(COc3ccc(F)cc3)nc2C#N)cc1	0.0%	1.0	1.0	i	1.1	1
CCn1c(=O)cc(OCC(=O)N2CCCC2)c2ccccc21	0.0%	0.0	0.0	i	1.06	1.04
N#CC1=C(O)C(c2ccccc2)n2c1nc(=O)c1ccccc12 (stereo unspecified)	2.0%	3.0	0.0	.	4.96*	1.07
O=C(NCc1cccs1)C1CCCN(S(=O)(=O)c2cccs2)C1 (stereo unspecified)	2.0%	0.0	7.0	i	1.17	1
CC(C)Cc1nc(C(N)=O)c2[nH]c(=O)n(-c3ccc(F)cc3)c2n1	4.0%	0.0	8.0	.	2.16*	1.05
